Test systems include T-47D breast; BT-549 breast; MDA-MB-435 melanoma; SW-620 colon; MCF7 breast; HCT-116 colon; HCC-2998 colon; KM12 colon.
Holding throughout (experiment): NCI-60 one-dose screen, 48 h (100 = growth as untreated, 0 = no growth, -100 = all killed)
Holding throughout (details): 10 µM unless noted

Each structure is given as a SMILES string. This is part of a sample that, as a whole, favours compounds with a hit. Of some 83,000 tested, about 20% had one in any assay.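 96-well plates, one dose, 48 hours. Percent growth reported; active if below 10.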 A number with no mark means an inactive call. Calls of active or inactive are those of the source.

With `COc1ccc(-c2c(C(=O)NS(C)(=O)=O)n(Cc3cccc(C(F)(F)F)c3)c3ccccc23)cc1`, the growth was 87.7% with T-47D breast; 92.3% in the test with BT-549 breast; 97.3% in the test on MDA-MB-435 melanoma; 95.4% in the test on SW-620 colon; 91.4% in the test with MCF7 breast; 84.5% in the test on HCT-116 colon. Further, the growth was 108% with HCC-2998 colon and 92.8% in the test with KM12 colon.
Consider `COc1cc(C2CC(c3ccc(SC)cc3)=NN2C(C)=O)cc(OC)c1OC` (stereo not given), for which the growth in the test on T-47D breast is 72.1%; with BT-549 breast, 36.4%; in the test with MDA-MB-435 melanoma it was -28.5% (active); in the test on SW-620 colon, 38.5%; in the test with MCF7 breast, 41.9%; in the test with HCT-116 colon, 41.5%. In addition, the growth is 61% in the test with HCC-2998 colon and 39.4% with KM12 colon.
Take `COc1ccc(-c2nc(NN)c3c(C)nn(-c4ccc(F)cc4)c3n2)cc1`: the growth is 38.6% in the test on T-47D breast; 46.8% with BT-549 breast; 0.816% (active) in the test on MDA-MB-435 melanoma; 22.9% in the test on SW-620 colon; 26.2% with MCF7 breast; 18.7% in the test on HCT-116 colon. Moreover, the figures for the growth in the test with HCC-2998 colon and in the test on KM12 colon were 76.6% and 29.1%, respectively.
Consider `CN1CCN(Cc2ccc(NC(=O)c3ccc(C(C)(C)C)c(C#Cc4cnc5cccnn45)c3)cc2C(F)(F)F)CC1`, for which the growth was 26.6% in the test with T-47D breast; 88.5% in the test on BT-549 breast; -88.5% (active) in the test with MDA-MB-435 melanoma; -61.9% (active) with SW-620 colon; -74.3% (active) in the test with MCF7 breast; -70.8% (active) in the test on HCT-116 colon. In addition, the growth is -81.6% (active) in the test with HCC-2998 colon and -80.8% (active) with KM12 colon.
Take `C=C1C(=O)O[C@H]2[C@H]1CC/C(COC(=O)C(C)c1ccc(CC(C)C)cc1)=C\CC[C@@]1(C)O[C@@H]21` (stereo not given in full): the growth was -35% (active) with T-47D breast; -1.34% (active) in the test on BT-549 breast; -11.7% (active) with MDA-MB-435 melanoma; -60.1% (active) in the test on SW-620 colon; 9.15% (active) in the test on MCF7 breast; -73.7% (active) in the test with HCT-116 colon. Further, the figures for the growth with HCC-2998 colon and in the test with KM12 colon were 72.2% and 31.8%, respectively.
`CCS(=O)(=O)c1ncnc2nc[nH]c12`: the growth in the test with T-47D breast was 89.8%; in the test on BT-549 breast, 90.9%; in the test on MDA-MB-435 melanoma, 104%; in the test with SW-620 colon, 99.8%; in the test on MCF7 breast it was 89.2%; in the test on HCT-116 colon, 87.3%. For the same compound, the growth in the test on HCC-2998 colon is 107%; with KM12 colon it was 108%.
Turning to `Cc1nn(-c2ccccc2)c(-n2ccnc2)c1/C=N/Nc1nc(-c2ccc(Cl)c(Cl)c2)cs1`, the growth in the test with T-47D breast is 28.7%; in the test on BT-549 breast, 71.5%; in the test on MDA-MB-435 melanoma it was 66.2%; in the test with SW-620 colon, 30.6%; in the test on MCF7 breast, 17.1%; with HCT-116 colon, 0.896% (active). Besides, the values for the growth in the test on HCC-2998 colon and in the test with KM12 colon were 63.5% and 66.7%, respectively.
As to `CCCCCCCCCCCCCCCCCCOc1ccc(CC(=O)OCC[N+](C)(C)C)cc1`, the growth is 99.5% in the test with T-47D breast; 95.8% in the test with BT-549 breast; 100% in the test on MDA-MB-435 melanoma; 99.9% in the test on SW-620 colon; 95.8% in the test with MCF7 breast; 93% with HCT-116 colon. For the same compound, the growth in the test on HCC-2998 colon was 95.4%; with KM12 colon, 96.8%.
In the case of `CCOC(=O)c1c(C)oc2ncnc(N3CCN(C(=O)COc4ccc(C(C)(C)C)cc4)CC3)c12`, the growth is 47.7% in the test on T-47D breast; 54.3% in the test with BT-549 breast; 99.8% in the test on MDA-MB-435 melanoma; 99.8% in the test on SW-620 colon; 83% with MCF7 breast; 75.2% with HCT-116 colon. Further, the figures for the growth in the test with HCC-2998 colon and in the test with KM12 colon were 104% and 89.9%, respectively.
As to `CC(=O)c1ccc(Nc2nc(C(C)=O)c(C)s2)cc1`, the growth in the test with T-47D breast is 92.4%; with BT-549 breast, 105%; with MDA-MB-435 melanoma, 100%; with SW-620 colon, 96.2%; with MCF7 breast it was 83.6%; with HCT-116 colon, 104%. Besides, the growth in the test on HCC-2998 colon was 98.3%; in the test on KM12 colon, 98.5%.
As to `c1ccc(OCc2nnc(-c3ccc(Oc4ccccc4)cc3)o2)cc1`, the growth was 74.3% in the test with T-47D breast; 101% with BT-549 breast; 101% with MDA-MB-435 melanoma; 103% in the test on SW-620 colon; 99.3% with MCF7 breast; 100% with HCT-116 colon. In addition, the growth in the test with HCC-2998 colon is 114%; in the test with KM12 colon, 93.7%.
Take `Cc1nc2nc(SCC(=O)O)[nH]c2c(=O)[nH]1`: the growth in the test on T-47D breast was 96.7%; in the test on BT-549 breast it was 97.2%; with MDA-MB-435 melanoma, 107%; in the test with SW-620 colon, 98.5%; in the test on MCF7 breast it was 93.2%; in the test on HCT-116 colon it was 104%. In addition, the figures for the growth in the test with HCC-2998 colon and in the test on KM12 colon were 101% and 105%, respectively.
Regarding `CCCCNC(=O)Oc1ccc(/C(=C(\C)c2ccc(Cl)cc2)c2ccc(OCCN3CCCCC3)cc2)cc1`, the growth was 47% in the test with T-47D breast; 86.5% in the test on BT-549 breast; 74.2% with MDA-MB-435 melanoma; 83.6% with SW-620 colon; 32.3% with MCF7 breast; 53.6% in the test on HCT-116 colon. Further, the growth with HCC-2998 colon was 87.8%; with KM12 colon, 67.1%.
For `COc1cc(CCC[P+](c2ccccc2)(c2ccccc2)c2ccccc2)c(OC)c2c1OCO2`, the growth in the test on T-47D breast was 13.9%; with BT-549 breast, 15.8%; in the test on MDA-MB-435 melanoma, 3.48% (active); in the test with SW-620 colon, 31.1%; with MCF7 breast, 9.9% (active); in the test on HCT-116 colon it was 16.4%. The growth was 26.7% with HCC-2998 colon and 6.93% (active) with KM12 colon.
As for `COc1ccc(C2C(N)=NNC2c2cccc(O)c2)cc1` (stereo not given), the growth was 101% in the test on T-47D breast; 87.5% in the test on BT-549 breast; 100% in the test on MDA-MB-435 melanoma; 109% with SW-620 colon; 96.6% with MCF7 breast; 104% with HCT-116 colon. Further, the growth was 122% with HCC-2998 colon and 92.8% with KM12 colon.

For the origin of these results see PubChem BioAssay (NCI).
